Screening data (PubChem BioAssay)
ALDH1A1 block – ALDH1A1 (human) enzyme inhibition; Purified ALDH1A1, NADH fluorescence, propionaldehyde substrate; Potency, µM (titrated, usually from 75.3 µM), without a hit: top-dose activity, negative = inhibition, most hits filed as inhibitors; P00352; 7.3% of 220,000 active; active means well fitted inhibition curve with a large enough effect, not every such curve was filed as active; inconclusive means small, poorly fitted or top-dose-only effect, or another doubt; inactive means no such curve, though single readings can be large or run the other way;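 further: plate controls were no enzyme wells and a reference inhibitor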
Target sequence (P00352 whole entry, looked up): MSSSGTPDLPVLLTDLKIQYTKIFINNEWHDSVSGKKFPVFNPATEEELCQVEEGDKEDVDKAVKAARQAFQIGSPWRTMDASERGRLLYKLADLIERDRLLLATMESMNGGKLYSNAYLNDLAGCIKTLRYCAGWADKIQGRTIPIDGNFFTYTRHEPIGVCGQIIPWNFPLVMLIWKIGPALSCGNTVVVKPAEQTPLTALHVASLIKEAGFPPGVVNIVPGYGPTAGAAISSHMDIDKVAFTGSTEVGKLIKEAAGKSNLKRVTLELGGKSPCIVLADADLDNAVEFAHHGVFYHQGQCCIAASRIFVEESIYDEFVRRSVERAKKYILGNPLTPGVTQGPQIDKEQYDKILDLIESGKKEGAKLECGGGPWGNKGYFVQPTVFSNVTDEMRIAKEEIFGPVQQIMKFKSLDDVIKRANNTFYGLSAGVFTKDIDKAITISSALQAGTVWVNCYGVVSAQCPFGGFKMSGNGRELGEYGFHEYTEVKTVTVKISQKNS
HPGD block – blocks human HPGD enzyme activity; P15428; purified HPGD, NADH fluorescence kinetic, PGE2 substrate; Potency, µM, for inactives: at the highest dose activity change, negative = inhibition, actives largely listed as inhibitors; 4.3% of 150,000 active; AID 894; active means well fitted inhibition curve with a large enough effect, not every such curve was filed as active; inconclusive means small, poorly fitted or top-dose-only effect, or another doubt; inactive means no such curve, though single readings can be large or run the other way; further: on the % scale 0 is the no-effect control and ±100 the full control effect
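20 nM HPGD preincubated 15 min at room temperature with compound in 50 mM Tris-HCl pH 8, 0.01% Tween 20. Started with 1 mM NAD+ and 30 uM prostaglandin E2; NADH fluorescence (360/450 nm) read 5 times over 30-s intervals, last minus first.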
HttQ103 aggreg – reduces HttQ103-GFP aggregates in PC12 cells. PC12 HttQ103-GFP aggregates, Acumen cytometry, 40 h. Potency, µM (titrated, usually from 46.1 µM), without a hit: at the highest dose activity change, negative = inhibition, actives largely listed as inhibitors. 1.1% of 220,000 active. AID 1688; further: on the % scale 0 is the no-effect control and ±100 the full control effect; nearly all actives have a fitted effect of over 60% in size
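Read-out: GFP aggregate count by laser scanning cytometer (488 nm excitation, 500-530 nm emission, 1–25 µm objects >6 SD above background). Cells: PC12, inducible HTTex1-Q103-GFP, 100 nM tebufenozide; compounds titrated.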
LMNA splice mod – modulators of lamin A splicing; HeLa LMNA splicing GFP/RFP minigene ratio, 48 h; Potency, µM (highest dose often 46.1 µM), for inactives: at the highest dose ratio change, negative = inhibition, hits mostly inhibitors; 0.01% of 200,000 active; AID 1487; active means well fitted inhibition curve with a large enough effect in the signal ratio, with a control signal flat, not every such curve was filed as active; inconclusive means small, poorly fitted or top-dose-only effect, or effect the other way, or a change in a side signal; the % refers to the signal ratio; further: on the % scale 0 is the no-effect control and ±100 the full control effect
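S3 HeLa stable clones carrying a lamin A-EGFP splicing minigene plus DsRed2 were seeded at 600 cells/well in Opti-MEM with 2% FBS, pin-dosed and incubated 48 h at 37°C. Acumen cytometry (488 nm) gave the GFP/RFP total-intensity ratio.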
HTT ATP protect – Huntington cell model cytoprotection by ATP luminescence. Potency, µM (series often up to 56.4 µM), for inactives: cytoprotection (ATP increase), most hits filed as activators. PC12 HTT-Q103 induced, cytoprotection, ATP luminescence, 40 h. AID 1471. 0.14% of 230,000 active; further: % of control where 0% means no effect; nearly all actives have a fitted effect of over 45% in size
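Huntington model: PC12 line, ecdysone-inducible HTTQ103 exon1–GFP, tebufenozide 100 nM. Test articles in a dose series. Endpoint luminescence from cellular ATP.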
Numbers without * were called inactive; ? = inconclusive; · = no result shown; [ ] = another dose, or the depositor's remark. Sampled rows, rich in hits. Any-hit rate of the full collection: about 8.8%. Unless noted, the call rests on the fitted dose curve; in most records, active means well fitted curve in the direction sought with a large enough effect; inconclusive means small, poorly fitted or top-dose-only effect, or another doubt; inactive means no such curve, though single readings can be large; an effect the other way counts as inactive or inconclusive. Potency means the concentration at half of the fitted maximal effect.

SMILES	ALDH1A1 block	HPGD block	HttQ103 aggreg	LMNA splice mod	HTT ATP protect
O=C(O)c1ccc(Cl)c(Cl)c1	3%	-8%	·	·	-13%
Cc1ccc(S(=O)(=O)N2CCOCC2)cc1NC(=O)c1cc(-c2ccccn2)nc2ccccc12	?	·	-11%[9.22 µM]	·	7%[10 µM]
Cn1c(SCC(=O)N2CCCc3ccccc32)nnc1-c1ccccc1	25µM*	-8%	-3%	?	2%
COc1ccc(Nc2nnc(SCc3cc([N+](=O)[O-])cc4c3OCOC4)s2)cc1	?	25µM*	4%	4%	18%
CCNS(=O)(=O)c1ccc(CCC(=O)NCCc2ccc(OC)cc2)cc1	?	·	6%	·	·
CCOc1ccc(-n2c(C)c(C(C)=O)c(C(C)=O)c2C)cc1	22µM*	-10%	-30%	-12%	29%[10 µM]
COc1ccccc1CCNC(=O)C(=O)NCC(c1ccco1)S(=O)(=O)c1cccs1 (configuration not stated)	·	·	·	-8%[46 µM]	·
Cc1cccnc1NC(=S)NC(=O)/C=C/c1ccco1	?	-21%	?	0%	-9%
O=C(Nc1ccccc1)N1CCC2(CC1)CCN(C(=O)c1cnccn1)CC2	-7%	-6%	·	·	3.5µM*
O=C(CSc1n[nH]c(-c2ccccc2Cl)n1)N1CCN(c2ccccc2F)CC1	·	·	·	-9%[46 µM]	·
O=C(CCl)Nc1cccn2ncnc12	3.2µM*	-5%	20µM*	-10%	-73%
COC/C=C/C1=CC2=CC(=O)C(C)(OC(=O)c3ccc(Cl)nc3)C(=O)C2=CO1 (configuration not stated)	3%	-16%	·	·	5%
O=c1c2cc(Br)ccc2nc(-c2ccc([N+](=O)[O-])cc2)n1O	-7%	·	11µM*	·	-108%
N#CC1=C(SCC(=O)c2ccc(Cl)cc2)NC2=C(C(=O)CCC2)C1c1ccco1 (configuration not stated)	28µM*	-20%	14%	1%	-107%
CCSc1nc2sc3c(c2c(=O)[nH]1)CCCC3	0%	-15%	-22%	-3%	5%[10 µM]
COc1ccc(-n2c(=O)cnc3cnc(N4CCNCC4)nc32)cc1	?	-24%	·	·	13%
COc1ccc([C@@H]2OC[C@]3(COC(C)=O)[C@H](C)C=C(C)[C@@H]2[C@H]3C)cc1	·	·	·	·	2%
CC(=O)NCC(=O)NNC1CC(=O)N(c2cccc(Cl)c2)C1=O (configuration not stated)	·	·	-5%[9.22 µM]	·	7%[10 µM]
CN(CC1COc2ccccc2O1)C(=O)c1ccc(N(C)C)cc1 (configuration not stated)	5.6µM*	·	12%	2%[46 µM]	1%
CC(=O)Nc1ccc(NC(=O)CN2C(=O)CN(C)C(=O)c3ccccc32)cc1	·	·	·	2%[46 µM]	·
CC(CNC(=O)c1nnc(Cc2ccc(F)cc2)o1)c1ccccc1 (configuration not stated)	·	·	·	7%[46 µM]	·
CN(C)c1ccc(C=NCC2COc3ccccc3O2)cc1 (configuration not stated)	0.56µM*	·	-9%[9.22 µM]	1%[46 µM]	4%[10 µM]
CCCCc1c(O)cc(C)[nH]c1=O	8%	·	8%[9.22 µM]	13%[46 µM]	-3%[10 µM]
COc1cc2c(cc1OC)CN(C1CC(=O)N(c3c(C)cccc3C)C1=O)CC2 (configuration not stated)	-7%	·	1%	·	-12%
COc1ccc(Br)cc1CNC(=O)CN1CCSc2ccccc21	·	·	·	-5%[46 µM]	·
SMILES	ALDH1A1 block	HPGD block	HttQ103 aggreg	LMNA splice mod	HTT ATP protect
CCCc1ccc(Oc2cn[nH]c2-c2ccc(O)c(C)c2O)cc1	5%	18µM*	?	?	14%[10 µM]
COc1ccc(-c2noc(CSc3nnc(Cc4ccccc4)n3-c3cccc(C)c3)n2)cc1OC	13µM*	-14%	?	-4%	-4%
O=C1/C(=C/c2cccnc2)SC(=S)N1CC1CCCO1 (configuration not stated)	5µM*	·	13%	-11%[46 µM]	2%[10 µM]
S=c1[nH]nc([C@@H]2C[C@H]2c2ccccc2)n1-c1ccccc1	?	25µM*	8%	1%	·
O=C1CC(N(O)C2CC(=O)N(Cc3ccccc3)C2=O)C(=O)N1Cc1ccccc1 (configuration not stated)	7.1µM*	32µM*	10%	8%	-50%
COc1ccc(-c2nc3cnc(OC)nc3n(C)c2=O)cc1	?	·	·	2%	-3%
CCCCNc1oc(-c2ccc(OC)cc2)nc1S(=O)(=O)c1ccccc1	22µM*	?	-3%	-6%	-5%
CCCCn1c(=O)nc2n(-c3ccc(OC)cc3)c3ccccc3cc-2c1=O	8.9µM*	·	4%	·	-30%
CCCCSc1nnc(-c2ccccc2N)c(=O)[nH]1	1.6µM*	-10%	?	1%	-61%
COc1cc(/C=C(\C#N)C(=O)NC2CCCCC2C)ccc1OS(=O)(=O)c1ccc(C)cc1 (configuration not stated)	8.9µM*	?	?	?	-8%[10 µM]
Cc1ccc2cc3cc(C(=O)NCCC(C)C)oc3nc2c1	?	?	-1%	-11%	4%
C=CCOc1ccccc1/C=N/O	5%	16µM*	-3%	7%	-23%[0.074 µM]
COc1ccc(S(=O)(=O)CCC(=O)NCCc2ccc(C)cc2)cc1	25µM*	-11%	-8%	-4%	4%
CCC(=O)Nc1sc2c(c1C#N)CC(C)(CC)OC2 (configuration not stated)	-7%	40µM*	8%	11%	9%
COc1ccc(C2=NOC(CN3C(=O)c4ccccc4S3(=O)=O)C2)cc1 (configuration not stated)	?	25µM*	10%	9%	-57%
O=C1C2C3C=CC(C2C(=O)N1CN1CCOCC1)C1C2C(=O)N(CN4CCOCC4)C(=O)C2C31 (configuration not stated)	17%[13.5 µM]	-5%	·	·	-9%[10 µM]
CC1(C)Cc2c(ccc3ccccc23)C(=O)N1	?	?	11µM*	?	29%
S=C1NC2=C(CCC/C2=C\c2ccccc2)C(c2ccccc2)N1 (configuration not stated)	0.63µM*	22µM*	30%	?	-4%[10 µM]
Brc1cc2c(cc1COc1ccc(-c3nn[nH]n3)cc1)OCO2	?	25µM*	0%	-3%	4%[0.074 µM]
CCOc1ccc(Nc2ncnc3c2cnn3Cc2ccccc2)cc1	11µM*	?	-25%	11%	-30%
CC1C(=O)OC2CC34C5CC(C(C)(C)C)C36C(OC(=O)C6O)OC4(C(=O)O5)C21O (configuration not stated)	5%	7%	·	·	15%[1.9 µM]
